This note sets out measurements from the supplement of paper PMC6555819.

This assay has as its system THRa:RXRa (NR concentration 90 nM, RXRa partner concentration 90 nM). Kind of assay: PBM binding z-score (relative to random genomic background probes); higher = stronger binding; sequences stand for … in GC…GCGATTGACAGCGTAGAATGAAGG
The essentials:
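Binding z-scores were set against random background probes. The data came from custom Agilent 4×180K protein-binding microarrays carrying double-stranded probes with 34-nt variable regions, incubated 1 h with ligand-free nuclear receptor dimers. Partner-specific antibodies detected binding, and scanned fluorescence was regression-normalized.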
As for CCGACTGGGGAAAAGGTTACCATACTCAGTACGA, the PBM binding z-score came out at 1.05.
For CAAACGAGGGCATGAGTTGATAGCAAATGCCGAT the value was 1.56.
On to TTACCAAAGTGAGCTGAGGTCGTTGATCCAACTC, for which the PBM binding z-score was found to be 3.02.
For TCGAGTAGGTTAGTGGCATTCAGAATGGCGTCGA the value was -0.441; for CCAGACAGGTGAGAAGGTAATTCAGCCTCGATTA, 0.0341; for CGTCCAAGGTCAGCAGGTCAGTGTAAGCGACGTG, 4.01.
For GCAGACAGGTGAAACGAAGGTAACTCAGGGTGGC the value was 1.42.
For GCGATTGGGGCATCAGCAGGTTACCATAACTTAA the value was 1.03.
In the case of CCTTACGGGTCACTCCGGGTTATAGCATCGGAGT, the PBM binding z-score was 4.89.
Then CCTAGCAGGCCTATCTGGGTCACTCAAGGCTTGA, with 2.3.
For ACTCGGAGCACAAAGGTCAGAGCTACGCCAGTGA, the PBM binding z-score was 2.63.
Then AGAGTGAGGTTAAGATCAGGGAAACAGAATACAT, with 2.6.
For CAAACTAGGTCGCGAAAGGTCAAAGTCGAATGAC the value was 4.79; for CAAACTAGGTCTAAGGTCAAAGTCGAGCCAACCA, 4.1.
Then GATACAGGGTCAAGGCCAGAGTTCGCGTATTGAT, with 3.64.
CCTACTAGGCCACGAAAGGTCATTGATTCAGTGA: the PBM binding z-score worked out at 3.85.
AGAATGAGGTTAAGATCAGGGACACAGAATACAT had a PBM binding z-score of 3.39.
For TCTTGTAGATCTAGCAGGTTAAGAAAGCCTGAGT the value was 0.286; for CCGAGTAGGTTATAGGGCATTCAGGCAACGGTGA, 0.932; for TAGCCTAGGTCTTTCAGGGGCCAGTATAGAAAGC, 0.663.
Regarding CCTGGTAGGTCAATGGTCAGCTAAAGCAGCTCGC, the PBM binding z-score came to 1.56.
Then CCTACTGTGCCAAGGTCATTGATCAGTCAAAGCA, with 3.68; and TCTCGTTGGTCAAAGGTCACACACTCGAAATGCG, with 4.2; and TAGCCTAGGTCATTGGGCCACTATAGTACGCATC, with 2.87.
As for TAGCCTAGGTCATTCAGTGGCCAGTATAGAAAGC, the PBM binding z-score is 2.55.
Sequence TGAATGAGGTTATAAGATGAGGGAACGTTGCAAA yielded a PBM binding z-score of 1.77.
Then CAAACTAGGCCAAAGGTCAAAGTCGAGCCAACCA, with 3.93.
Then GCAGGCAGGTGAAACGCAGGTAACTCAGGGTGGC, with 1.58; and CTCGAAAGGTCGGTTGAGGTTAGTATACGGATAA, with 4.85; and CCAACTAGGTCAAGGACAGTGAATCTCCGCACGC, with 3.16.
In turn, CCGACTGGGGCATAAAGGTTACCATACCATCCGG registered a PBM binding z-score of 1.19.
Then ACTAGTTGGTCAGCTGAGGTCAGACACAATTCGG, with 4.56.
For AGTCAAAGTTCATCTAGGTACCGTAAGATATGCT the value was 3.05; for CCGACAGGGGCAAAGGTTACCATACTCAGTACGA, 2.17.
For CCTATTGGGCCATTCAGAGGTCATTGATCATATG the value was 3.37; for CCTATTAGTTGACCCTAAGGGCAACCGAAGCTCG, 4.02; for AGTCAAAGTTCCCTAGGTAACGTAAGATTCAGCT, 0.427.
The sequence TGTAGCAGGCCAGAGGGTCACTCAAGAGGTACGG showed a PBM binding z-score of 1.59.
For TAGCCTTGGTCAGATCGGGCCAGTATACGCTATA the value was 1.29.
For ATCCCTAGGTAAAGTTCAGTGAAAGATCGATAGA the value was 1.07.
